Data reported in PubChem BioAssay (NCI).
This is part of a sample that, as a whole, favours compounds with a hit. Of some 83,000 tested, about 20% had one in any assay.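 Cell lines were cultured in 96-well plates, exposed to a single compound concentration, and assessed for percent growth 48 hours later.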 The source made the active and inactive calls. Rule for the calls: active = growth percent below 10; inactive = the rest.

Tests used:
Test in all cases: NCI-60 one-dose screen, 48 h (100 = growth as untreated, 0 = no growth, -100 = all killed)
Settings in all cases: 10 µM unless noted
HCT-15 colon = system: HCT-15 colon
HT29 colon = system: HT29 colon
SNB-19 CNS = system: SNB-19 CNS
U251 CNS = system: U251 CNS
PC-3 prostate = system: PC-3 prostate
UACC-62 melanoma = system: UACC-62 melanoma
LOX IMVI melanoma = system: LOX IMVI melanoma
SK-MEL-28 melanoma = system: SK-MEL-28 melanoma
SK-MEL-2 melanoma = system: SK-MEL-2 melanoma
EKVX NSCLC = system: EKVX NSCLC
SN12C renal = system: SN12C renal
UO-31 renal = system: UO-31 renal
TK-10 renal = system: TK-10 renal
ACHN renal = system: ACHN renal
CAKI-1 renal = system: CAKI-1 renal
A498 renal = system: A498 renal
CCRF-CEM leukemia = system: CCRF-CEM leukemia
MOLT-4 leukemia = system: MOLT-4 leukemia
SK-MEL-5 melanoma = system: SK-MEL-5 melanoma

Measured: growth

O=c1ccn(C2CC(O)C(O)C(CO)O2)c(=O)[nH]1 (stereo unspecified)
active: CCRF-CEM leukemia 7.45%
inactive: HCT-15 colon 117% | HT29 colon 113% | SNB-19 CNS 110% | U251 CNS 125% | PC-3 prostate 89.5% | UACC-62 melanoma 105% | LOX IMVI melanoma 109% | SK-MEL-28 melanoma 109% | SK-MEL-2 melanoma 145% | EKVX NSCLC 110% | SN12C renal 92.5% | UO-31 renal 85% | TK-10 renal 121% | ACHN renal 116% | CAKI-1 renal 97% | A498 renal 118% | MOLT-4 leukemia 102%

COc1ccc(-c2nc(-c3nc4cc(C)c(C)cc4[nH]3)cc3c2[nH]c2ccccc23)cc1
active: HCT-15 colon 3.41% | HT29 colon 1.21% | UACC-62 melanoma -0.969%
inactive: SNB-19 CNS 82.7% | U251 CNS 10.5% | PC-3 prostate 40.9% | SK-MEL-5 melanoma 45.7% | SK-MEL-2 melanoma 86.9% | SN12C renal 55.2% | UO-31 renal 56.3% | TK-10 renal 81.4% | ACHN renal 39.6% | CAKI-1 renal 66.2% | A498 renal 93.6% | MOLT-4 leukemia 12.7%

N[C@@H]1CCN(C(=O)c2cc3cc(Cl)c(F)c(F)c3[nH]2)C1
inactive: HCT-15 colon 96.8% | HT29 colon 88% | SNB-19 CNS 90.2% | U251 CNS 86.2% | PC-3 prostate 90.5% | UACC-62 melanoma 104% | LOX IMVI melanoma 84% | SK-MEL-28 melanoma 105% | SK-MEL-2 melanoma 99.4% | EKVX NSCLC 86.9% | SN12C renal 90.6% | UO-31 renal 63.4% | TK-10 renal 101% | ACHN renal 90.9% | CAKI-1 renal 68% | CCRF-CEM leukemia 102% | MOLT-4 leukemia 94.7%

Cc1ccc(S(=O)(=O)NC(=O)n2cc(-c3ccncc3)c(-c3ccc(Cl)c(O)c3)n2)cc1
inactive: HCT-15 colon 107% | HT29 colon 101% | SNB-19 CNS 117% | U251 CNS 111% | PC-3 prostate 95.3% | UACC-62 melanoma 85.2% | LOX IMVI melanoma 93.4% | SK-MEL-28 melanoma 130% | SK-MEL-2 melanoma 90.9% | EKVX NSCLC 110% | SN12C renal 99.9% | UO-31 renal 107% | TK-10 renal 95.5% | ACHN renal 94.5% | CAKI-1 renal 95.5% | A498 renal 105% | CCRF-CEM leukemia 93.9% | MOLT-4 leukemia 85.2%

CC(C)(C)n1cc(-c2ccnc(NCCCNS(=O)(=O)c3ccc(Cl)cc3)c2)c(-c2cccc(O)c2)n1
inactive: SNB-19 CNS 24.6% | EKVX NSCLC 20.5% | SN12C renal 18.1% | UO-31 renal 11% | TK-10 renal 43.7% | CAKI-1 renal 19.2%
active: HCT-15 colon -65.3% | HT29 colon -49.3% | U251 CNS -43.7% | PC-3 prostate -0.444% | UACC-62 melanoma -2.46% | LOX IMVI melanoma -88.4% | SK-MEL-28 melanoma -67.1% | SK-MEL-2 melanoma -64% | ACHN renal 8.91% | A498 renal -8.44% | MOLT-4 leukemia -17.3%

O=C1/C(=C/c2ccccc2)Oc2ccc(O)c(I)c21
inactive: HCT-15 colon 94.5% | HT29 colon 105% | SNB-19 CNS 99.1% | U251 CNS 93% | PC-3 prostate 89.6% | UACC-62 melanoma 86.1% | LOX IMVI melanoma 93.8% | SK-MEL-28 melanoma 112% | SK-MEL-2 melanoma 95.3% | EKVX NSCLC 50.8% | SN12C renal 85.7% | UO-31 renal 58.5% | TK-10 renal 181% | ACHN renal 103% | CAKI-1 renal 78.6% | CCRF-CEM leukemia 94.7% | MOLT-4 leukemia 95.6%

CC1CN(c2oc(-c3ccccc3)nc2C#N)CC(C)O1 (stereo unspecified)
inactive: HCT-15 colon 103% | HT29 colon 106% | SNB-19 CNS 100% | U251 CNS 103% | PC-3 prostate 102% | SK-MEL-5 melanoma 93.1% | UACC-62 melanoma 97% | SK-MEL-2 melanoma 102% | EKVX NSCLC 92.6% | SN12C renal 97.9% | UO-31 renal 95.2% | TK-10 renal 116% | ACHN renal 103% | CAKI-1 renal 87% | A498 renal 93.8% | CCRF-CEM leukemia 104% | MOLT-4 leukemia 103%

N[C@H]1CN(C(=O)c2cc3cc(Br)c(F)c(F)c3[nH]2)C[C@@H]1O
inactive: HCT-15 colon 102% | HT29 colon 103% | SNB-19 CNS 96.6% | U251 CNS 95.9% | PC-3 prostate 93.6% | UACC-62 melanoma 93.6% | LOX IMVI melanoma 89.6% | SK-MEL-28 melanoma 106% | SK-MEL-2 melanoma 102% | EKVX NSCLC 92.8% | SN12C renal 95.7% | UO-31 renal 67.2% | TK-10 renal 107% | ACHN renal 102% | CAKI-1 renal 79.4% | CCRF-CEM leukemia 97.2%

CCN1C(=O)N(CC)C2C1NN=c1s/c(=C\c3cccnc3)c(=O)n12 (stereo unspecified)
active: HT29 colon 8.17%
inactive: HCT-15 colon 18.9% | SNB-19 CNS 29.2% | U251 CNS 19.1% | PC-3 prostate 21.3% | UACC-62 melanoma 30.7% | LOX IMVI melanoma 46% | SK-MEL-28 melanoma 51.8% | SK-MEL-2 melanoma 51.5% | EKVX NSCLC 45.5% | SN12C renal 45.2% | UO-31 renal 46.8% | TK-10 renal 80.7% | ACHN renal 42.9% | CAKI-1 renal 47.5% | CCRF-CEM leukemia 14.1% | MOLT-4 leukemia 26.5%

O=C1NC(=C(Cl)Cl)/C(=N/S(=O)(=O)N2CCC(C3(C(F)(F)F)N=N3)CC2)N1
inactive: SNB-19 CNS 86.7% | U251 CNS 45.2% | PC-3 prostate 89.6% | SK-MEL-5 melanoma 92% | UACC-62 melanoma 91.7% | SK-MEL-2 melanoma 101% | EKVX NSCLC 89.6% | SN12C renal 87.7% | UO-31 renal 85.7% | TK-10 renal 97% | ACHN renal 103% | CAKI-1 renal 74.5% | A498 renal 94.9% | MOLT-4 leukemia 54.9%
active: HCT-15 colon -60.6% | HT29 colon -10.2%

COc1cc(Nc2ncccc2C(=O)NCc2cn(Cc3cccc(Oc4ccccc4)c3)nn2)cc(OC)c1
inactive: HCT-15 colon 32.9% | SNB-19 CNS 59.9% | U251 CNS 34.7% | PC-3 prostate 57.2% | SK-MEL-5 melanoma 19.5% | UACC-62 melanoma 32.7% | SK-MEL-28 melanoma 67% | EKVX NSCLC 46.2% | SN12C renal 42.9% | UO-31 renal 49.8% | TK-10 renal 70.4% | ACHN renal 53.6% | CAKI-1 renal 36.9% | A498 renal 24.2%
active: HT29 colon 8.47%

CCOC(=O)c1ccc2c(c1)nc(-c1ccc(OCc3ccccc3)c(OC)c1)n2-c1cc(C(C)(C)C)[nH]n1
inactive: HCT-15 colon 59.4% | HT29 colon 71.7% | SNB-19 CNS 105% | U251 CNS 91.9% | PC-3 prostate 55.5% | SK-MEL-5 melanoma 65.3% | UACC-62 melanoma 84.3% | SK-MEL-28 melanoma 107% | SK-MEL-2 melanoma 92.9% | SN12C renal 85.8% | UO-31 renal 67.5% | TK-10 renal 90.5% | ACHN renal 72.1% | CAKI-1 renal 76.5% | A498 renal 72.3% | MOLT-4 leukemia 43.4%

ClC(Cl)c1nc(-c2cccnc2)n2nc(-c3ccccc3)cc2n1
inactive: SNB-19 CNS 25.7% | PC-3 prostate 24.4% | SK-MEL-5 melanoma 36% | UACC-62 melanoma 47.5% | SK-MEL-2 melanoma 87.6% | EKVX NSCLC 15.1% | SN12C renal 41.7% | UO-31 renal 59.9% | TK-10 renal 27.3% | A498 renal 58.5% | MOLT-4 leukemia 15%
active: HCT-15 colon -21.3% | HT29 colon -12.7% | U251 CNS -32.7% | ACHN renal -5.02% | CAKI-1 renal -2.31%

CC[N+](CC)=c1cc2oc3cc(N(C)C)ccc3nc-2cc1C
inactive: HCT-15 colon 47.4% | HT29 colon 28.3% | SNB-19 CNS 31.8% | PC-3 prostate 10.8% | UACC-62 melanoma 62.7% | SK-MEL-2 melanoma 19.4% | UO-31 renal 39.6% | TK-10 renal 54.6% | ACHN renal 73% | CAKI-1 renal 46.7% | A498 renal 99.2% | MOLT-4 leukemia 21.8%
active: U251 CNS 1.74% | SK-MEL-5 melanoma 7.58% | EKVX NSCLC 3.38% | SN12C renal 6.42%

COc1ccc(-c2nc3sc(-c4cc(OC)c(OC)c(OC)c4)nn3c2/C=C2/C(=O)Nc3ccc(F)cc32)cc1
active: HCT-15 colon -3.94% | HT29 colon -49.9% | U251 CNS -87.4% | PC-3 prostate -25% | SK-MEL-5 melanoma -39.2% | UACC-62 melanoma -26.1% | SK-MEL-28 melanoma -72.8% | SK-MEL-2 melanoma -10.8% | SN12C renal -29.2% | UO-31 renal -33.4% | TK-10 renal -52.2% | ACHN renal -15.7% | CAKI-1 renal 4.52%
inactive: SNB-19 CNS 11% | A498 renal 96.7%

CN1C(=O)N(C)C2C1NN=c1s/c(=C\c3cccnc3)c(=O)n12 (stereo unspecified)
inactive: HCT-15 colon 42.2% | HT29 colon 49.1% | SNB-19 CNS 81.4% | U251 CNS 90.2% | PC-3 prostate 65.9% | UACC-62 melanoma 68.6% | LOX IMVI melanoma 80.1% | SK-MEL-28 melanoma 81.5% | SK-MEL-2 melanoma 97.3% | EKVX NSCLC 89.6% | SN12C renal 93.5% | UO-31 renal 66.5% | TK-10 renal 109% | ACHN renal 92.3% | CAKI-1 renal 57.6% | CCRF-CEM leukemia 79.8% | MOLT-4 leukemia 88.7%

O=C1CS/C(=N\Nc2cc(=O)[nH]c3ccccc23)N1c1ccccc1
inactive: HCT-15 colon 94.5% | HT29 colon 98.6% | SNB-19 CNS 90.7% | U251 CNS 95% | PC-3 prostate 80.9% | UACC-62 melanoma 85.5% | LOX IMVI melanoma 88.2% | SK-MEL-28 melanoma 111% | SK-MEL-2 melanoma 100% | EKVX NSCLC 87.3% | SN12C renal 94.1% | UO-31 renal 69.7% | TK-10 renal 111% | ACHN renal 93.6% | CAKI-1 renal 81.3% | A498 renal 81.7% | CCRF-CEM leukemia 86.2% | MOLT-4 leukemia 98.8%

COc1cc(-c2nn(-c3cccc(NC(=O)c4ccc(N5CCOCC5)c(C(F)(F)F)c4)c3)cc2-c2ccncc2)ccc1Cl
active: HT29 colon -13.3% | U251 CNS 2.49% | PC-3 prostate 8.17% | SK-MEL-5 melanoma 3.41% | UACC-62 melanoma 8.35% | SK-MEL-2 melanoma -8.84% | A498 renal -29.7%
inactive: HCT-15 colon 16.7% | SNB-19 CNS 45.1% | SK-MEL-28 melanoma 28.4% | SN12C renal 31% | UO-31 renal 24.6% | TK-10 renal 17.8% | ACHN renal 21.3% | CAKI-1 renal 39.9%
